Data published in the supplement of paper PMC10933113.
Counter-ions that a name gives are not always drawn. ± gives the uncertainty stated by the source.

Test system: THP-1
Experiment: CD86 surface expression induction over DMSO control (% over DMSO); higher = stronger dendritic cell activation
Conditions: exposure time: 24 h
Protocol: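 hCLAT-like CD54 and CD86 surface expression on THP1 cells after 24 h exposure at a single concentration (highest non-cytotoxic concentration, or 100-200 µM if not cytotoxic). Flow cytometry (iQue) was run on 5,000 live cells.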

Compound | CD86 surface expression induction
NNC(N)=S [Thiosemicarbazide] (10 µM) | -15.6 ± 6.4
COc1ccc2[nH]cc(CCN(C(C)C)C(C)C)c2c1 [5-Methoxy-N,N-diisopropyltryptamine hydrochloride] (224.7 µM) | -4.94 ± 3.2
Nc1ccc(-c2ccccc2)cc1 [4-Biphenylamine hydrochloride] (100 µM) | -3.55 ± 5.8
S=C=NCc1ccccc1 (10 µM) | 64.3 ± 6.8
O=C(O)c1ccccc1C(=O)Nc1cccc2ccccc12 [Naptalam*] (200 µM) | 78.5 ± 110
O=C(O)c1ccc(=O)[nH]c1 [6-Hydroxynicotinic acid] (100 µM) | -4.7 ± 6.2
c1ccc2c(c1)OCC(C1=NCCN1)O2 (stereo not given) [Idazoxan] (10 µM) | -10.6 ± 13
OC[P+](CO)(CO)CO [Tetrakis(hydroxymethyl)phosphonium SO4] (100 µM) | 6.79 ± 11
CC(C)CC(C)Nc1ccc(Nc2ccccc2)cc1 (stereo not given) [N-(1,3-Dimethylbutyl)-N'-phenyl-p-phenylenediamine] (10 µM) | 59.8 ± 11
Nc1ccc(Cl)cc1Cl [2,4-Dichloroaniline] (200 µM) | -3.25 ± 7.7
[CH3][Hg][Cl] [Methyl mercuric (II) chloride] (10 µM) | 86 ± 7.1
C[C@]12CC[C@H](O)C[C@H]1CC[C@@H]1[C@@H]2C[C@@H](O)[C@]2(C)[C@@H](C3=CC(=O)OC3)CC[C@]12O [Digoxigenin] (10 µM) | 46.8 ± 22
CC(C)OC(=S)S [Proxan-sodium] (10 µM) | -16.7 ± 6.5
CCOP(=S)(OCC)Oc1cnc2ccccc2n1 [Quinalphos] (200 µM) | -2.83 ± 2.4
CC(C)=CC1C(C(=O)OCc2coc(Cc3ccccc3)c2)C1(C)C (stereo not given) [Resmethrin] (200 µM) | 16.4 ± 4.8
O=C(CCl)c1ccccc1 [2-Chloroacetophenone] (100 µM) | 8.54 ± 19
O=[N+]([O-])c1cc([N+](=O)[O-])c2ccccc2c1 [1,3-Dinitronaphthalene] (200 µM) | 2.95 ± 4.5
NNCc1ccccc1 (100 µM) | 2.81 ± 0.59
Fc1ccc(Oc2ccnc3cc(Cl)cc(Cl)c23)cc1 [Quinoxyfen] (200 µM) | 2.53 ± 5
OCc1ccco1 [Furfuryl alcohol] (201 µM) | 5.82 ± 11

Compound | CD86 surface expression induction
c1cc(OCC2CO2)ccc1Cc1ccc(OCC2CO2)cc1 (stereo not given) [Bis[4-(glycidyloxy)phenyl]methane] (100 µM) | 7.56 ± 6.6
c1ccc2sc(SNC3CCCCC3)nc2c1 [N-Cyclohexyl-2-benzothiazolesulfenamide] (100 µM) | 8.63 ± 9.4
CC(C)(C)C(=O)CCl [1-Chloro-3,3-dimethyl-butan-2-one] (200 µM) | -2.11 ± 2.4
COc1ccc(O)c(C(C)(C)C)c1 [2-tert-Butyl-4-methoxyphenol] (200 µM) | -4.34 ± 6.1
[Cl][Cd][Cl] [Cadmium II chloride] (200 µM) | 51.1 ± 5.8
ClC1=C(Cl)C2(Cl)C3C(Cl)C(Cl)CC3C1(Cl)C2(Cl)Cl (stereo not given) [Chlordane] (200 µM) | 33.3 ± 45
CCOC(=O)NC(=S)Nc1ccccc1NC(=S)NC(=O)OCC [Thiophanate] (100 µM) | 10.2 ± 18
COP(=S)(OC)Oc1ccc(SC)c(C)c1 [Fenthion] (100 µM) | -4.96 ± 3.4
Nc1ccc(Cl)cc1N [4-Chloro-1,2-diaminobenzene*] (200 µM) | 71.3 ± 120
[OH-].c1cc[c]([Sn+]([c]2ccccc2)[c]2ccccc2)cc1 [Triphenyltin hydroxide] (10 µM) | 77.3 ± 9.9
CC(COc1ccc(Oc2ccccc2)cc1)Oc1ccccn1 (stereo not given) [Pyriproxyfen] (200 µM) | -0.44 ± 4.1
CCOC(=O)CC(SP(=S)(OC)OC)C(=O)OCC (stereo not given) [Malathion] (100 µM) | -0.63 ± 4.7
O=C(N/N=C/c1ccc([N+](=O)[O-])o1)c1cc([N+](=O)[O-])cc([N+](=O)[O-])c1O [Nifursol] (200 µM) | 8.52 ± 13
c1ccc(Nc2ccc(Nc3ccccc3)cc2)cc1 [N,N'-Diphenyl-p-phenylenediamine] (200 µM) | -11.2 ± 8.1
CCCCOCN(C(=O)CCl)c1c(CC)cccc1CC [Butachlor] (10 µM) | -11.7 ± 10
COP(=O)(OC)OC(Br)C(Cl)(Cl)Br (stereo not given) [Naled] (100 µM) | 30.5 ± 5.4
COc1ccccc1N [2-Methoxyaniline hydrochloride] (100 µM) | -19.9 ± 30
CCNc1nc(NC(C)(C)C)nc(SC)n1 [Terbutryn] (100 µM) | 0.6 ± 2.4
COP(=S)(OC)Oc1nc(Cl)c(Cl)cc1Cl [Chlorpyrifos-methyl] (200 µM) | 17.7 ± 42
NCCc1ccc(O)cc1 [Tyramine] (100 µM) | -4.16 ± 4.5
